# PP5 primary: PP5 (human) phosphatase inhibition; P53041; purified PP5c, OMFP substrate fluorescence; inhibition, % at 6.7 µM; actives 0.18% (n = 320,000); AID 1987;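 active means inhibition above the campaign's mean inhibition across all tested compounds plus 3 SD, cut at about 9.5% in these data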;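 further: 0% = DMSO only and 100% = 100 µM cantharidin control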
# SKKanGAS inh: inhibitors of SKKanGAS S. pyogenes growth in kanamycin (SK-promoter or general growth effect) | inhibition, % at 7.5 µM | BacTiter-Glo, 6 h | actives 1.3% (n = 300,000);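 active means mean replicate score, as percent of positive control median, at least 50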;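 further: strain carries kanamycin resistance gene driven by streptokinase promoter and grows in 40 µg/ml kanamycin; loss of luminescence reflects streptokinase promoter inhibition or plain growth inhibition; 0% = median of DMSO wells and 100% = positive control at its reference dose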
# PP1 counter: PP1-alpha (human) inhibition in PP5 counter-screen; P62136; purified PP1alpha, OMFP fluorescence; inhibition, % at 6.7 µM; actives 0.9% (n = 320,000); AID 2235;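 active means inhibition above the mean inhibition of all tested compounds plus 3 SD, computed separately for each screening campaign, cut at about 15% in these data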
# Target sequence (P62136 whole entry, looked up): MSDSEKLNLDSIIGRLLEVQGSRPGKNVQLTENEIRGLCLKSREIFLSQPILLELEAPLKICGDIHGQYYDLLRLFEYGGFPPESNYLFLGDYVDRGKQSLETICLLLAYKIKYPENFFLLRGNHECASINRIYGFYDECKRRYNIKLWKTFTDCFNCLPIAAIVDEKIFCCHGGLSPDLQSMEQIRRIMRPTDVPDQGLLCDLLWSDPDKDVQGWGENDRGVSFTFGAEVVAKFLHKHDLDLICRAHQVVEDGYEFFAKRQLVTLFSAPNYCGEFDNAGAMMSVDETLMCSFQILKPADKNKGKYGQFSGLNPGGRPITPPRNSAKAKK
# CSC inhib: blocks cancer stem cells | cancer stem cell-like cells viability, luminescence | inhibition, % at 7.5 µM | actives 1.1% (n = 300,000) | AID 2717; in the data active means inhibition above about 75%; tested in HMLE shEcad cells
# Beta apoptosis: beta cell apoptosis inhibition; protection from apoptosis, % (concentration not given with the values); actives 0.8% (n = 300,000); AID 435005; INS-1E cytokine-induced death, ATP luminescence, 48 h; percent of positive-control rescue, neutral wells zero;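 active means Every replicate reaches about 75%, or at least half do and their mean reaches it too, limit read from the data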;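 further: 0% = cytokine-treated negative control wells and 100% = positive control rescue; higher means more ATP so stronger rescue from cytokine killing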
# * hit, by the source's call; ? = inconclusive; . = no result given. This is a sample that favours compounds with a hit; in the whole collection about 3.1% have one here.
SMILES,PP5 primary,SKKanGAS inh,PP1 counter,CSC inhib,Beta apoptosis
CC(/C=C1\SC(=O)N(CC(=O)Nc2cccc(O)c2)C1=O)=C\c1ccccc1,5,36,8,117*,-3
CCCC(Oc1ccc(Br)cc1)c1nc2c3cc(OC)c(OC)cc3nc(=S)n2[nH]1 (stereo not given),2,100*,1,.,35
Cc1ccc(C(=O)N/N=C/c2c(O)ccc3ccccc23)cn1,-4,60*,10,81*,.
Cc1ccc(C(=O)Cc2nc3ccccc3[nH]2)cc1,-2,5,2,15,-5
COc1cc(NS(=O)(=O)c2ccc(NC(=O)c3cccs3)cc2)nc(OC)n1,-2,1,-3,.,0
CCN1CCN(CC(=O)Nc2ccc(S(=O)(=O)N3C(C)CCCC3C)cc2)CC1 (stereo not given),-2,-9,-6,-2,-1
CCCCCCCNC(=O)C1(CC2CC(c3cccc(Br)c3)=NO2)CCNCC1 (stereo not given),1,4,14,159*,.
CC(C)=C1C(=O)NN(c2ccc(F)c(Cl)c2)C1=O,1,-1,2,4,-3
COC1=C(Nc2ccc(O)cc2)C(=O)c2ccccc2C1=O,6,12,-3,21,52
COc1ccc(CNC(=O)Cc2c(C(=O)O)[nH]c3ccccc23)c(OC)c1,1,2,-2,2,1
COc1cccc(CNCC2CCCO2)c1 (stereo not given),1,-2,-6,-11,-6
O=C(CSc1ccccn1)NC1CCCC1,1,1,-2,8,-3
O=[N+]([O-])c1ccc(C2=NN(CCO)C(=Nc3ccc(OC(F)(F)F)cc3)SC2)cc1,1,28,1,89*,-10
Cc1cc(C)c(C)c(S(=O)(=O)N2CCN(c3ccc(O)cc3)CC2)c1C,3,-1,4,85*,-8
COc1ccc2c(c1)N(C)/C(=C/c1cccc[n+]1C)S2,3,25,2,37,105*
COc1ccc(C(=O)NC(=S)NNC(=O)[C@H]2C[C@@H]2c2ccccc2)cc1OC,-3,102*,-4,29,18
Cc1ccc(COc2ccc(/C=N/O)cc2)cc1,4,9,-3,8,.
Cc1sc2ncnc(NCc3cccs3)c2c1C,1,1,0,-11,101*
Cc1ccc(-c2cc(C(F)F)nc(N3CCC(C)CC3)n2)cc1,-1,63*,0,44,.
O=C(NC1CCS(=O)(=O)C1)c1cc(-c2ccccc2)nc2ccccc12 (stereo not given),-2,-8,-2,-8,1
O=C1NN(c2ccc(F)c(Cl)c2)C(=O)/C1=C\c1cccc(OC(=O)c2cccs2)c1,2,34,15*,-7,-5
Cc1c(CCC(=O)O)c(=O)oc2c(C)c3occ(-c4ccc(Cl)cc4)c3cc12,.,58*,.,-2,11
Cc1cccc(Cc2cnc(NC(=O)c3ccc(C)o3)s2)c1,5,77*,3,-2,-3
C/C(=N\NC(=O)c1ccc(C)cc1)c1c(C)[nH]n(-c2ccccc2)c1=O,.,56*,.,36,91*
Cc1oc(-c2ccc(F)cc2)nc1CN(Cc1ccccn1)CC1CCCO1 (stereo not given),0,61*,1,1,-5
SMILES,PP5 primary,SKKanGAS inh,PP1 counter,CSC inhib,Beta apoptosis
COc1ccc(C)cc1NC(=O)NC1CCCc2ccccc21 (stereo not given),2,51*,0,2,7
COc1ccc(S(=O)(=O)N(NC2=NS(=O)(=O)c3ccccc32)C(=O)C(C)C)cc1,1,-5,1,-8,-6
Cc1c(C2(O)CCCCC2)[nH]c2ccc(C(F)(F)F)cc12,.,.,.,81*,5
Cc1ccc(CNC(=O)c2ccc(N3CCC4(CC3)CC(c3cccc(Br)c3)=NO4)c(NC(=O)c3ccco3)c2)cc1,0,15,12,-2,9
Cc1cccc(N2C(=O)C(Oc3ccc(Cl)cc3Cl)C2C(=O)O)c1C (stereo not given),0,-1,3,6,-3
COc1ccc(Cc2n[nH]c(=S)n2C)cc1Br,2,5,-3,6,4
CCOC(=O)c1c(C)[nH]c(C)c1C(=O)CSc1nc2ccccc2n1CC,3,1,1,-11,0
Cc1ccc(CC2CC(=O)N(c3nc4ccccc4s3)C2=O)cc1 (stereo not given),-2,7,-4,-4,-5
O=C(COc1ccccc1)Nc1cccc(-c2ccc(N3CCOCC3)nn2)c1,1,4,-3,.,24
CCOCCCNC(=O)/C(C#N)=C/c1ccc(-c2ccc(S(=O)(=O)N3CCOCC3)cc2)o1,2,9,0,10,-5
CCn1cnc2cc(NCc3ccc(OC)cc3)ccc21,2,-2,-7,-3,-3
O=[N+]([O-])c1cc(Cl)c2cccnc2c1O,1,83*,6,98*,-14
Cc1ccc(N(CC(=O)NCCc2ccc(F)cc2)S(=O)(=O)c2ccc(Cl)c([N+](=O)[O-])c2)c(C)c1,5,7,5,80*,7
CCn1c(C)nc2cc(C(=O)NNC(=O)c3ccc(C)cc3)ccc21,-1,.,-4,.,1
Cn1cc(C(=O)c2ccc(Cl)cc2Cl)cc1C(=O)N/N=C(\N)COc1ccc(Cl)cc1Cl,2,71*,8,-17,19
O=C(N/N=C/c1cc(O)ccc1Br)c1cccnc1,0,111*,-1,.,.
O=[N+]([O-])c1ccc(O)c(C=Nc2ccc3c(c2)OCO3)c1,2,8,0,-19,12
COc1ccc(/C=C/C(=O)NC(=S)NNC(=O)c2cccs2)cc1OC,0,73*,7,0,1
CCCN(CCC)C(=O)CC(c1ccccc1)c1ccc(C)cc1O (stereo not given),2,1,1,4,8
COc1ccc(S(=O)(=O)N2CCCCCC2)cc1Br,.,-1,.,.,.
C=C(C)COc1ccc(-c2nc(N)ncc2-c2ccc(Br)cc2)c(O)c1,2,96*,-4,107*,-2
CC(NC(=O)/C(C#N)=C/c1ccc([N+](=O)[O-])o1)c1ccccc1 (stereo not given),-2,57*,-1,.,41
Cc1ccc(-c2cc([C@H]3[C@@H]4C=CCC[C@@]4(C)C(=O)N3Cc3ccccc3)ccc2F)cc1,2,?,2,111*,-3
Cc1nc(N)nc(N)c1/C=C/C(C)(C)c1ccc(Cl)cc1,.,97*,.,.,.
Cc1ccc(C(=O)c2ccccc2C(=O)OCC(=O)NCC2CCCO2)cc1 (stereo not given),2,-1,1,.,-5
COc1ccc(CNCC(O)(c2ccc(Cl)cc2)c2ccc(Cl)cc2)cc1OC,2,.,3,.,-4
CCOc1ccc(-n2c(-c3ccccc3)c[n+]3c2CCC3)cc1,-1,6,-3,-5,104*
O=C(Nc1ccccc1)Nc1ccc(-n2ccc(C(F)(F)F)n2)cc1,3,2,2,40,116*
